Shown are actives, neighbours in structure and some others; about 1.2% of the full set was active somewhere.
uPA surface inh = qHTS for Inhibitors of Cell Surface uPA Generation; cell surface uPA generation assay, qHTS; Potency, µM (doses to about 38.3 µM), usual class: inhibitors; 330,000 compounds, 0.31% hits; active means well fitted inhibition curve with a large enough effect; inconclusive means small, poorly fitted or top-dose-only effect; inactive means no such curve, though single readings can be large or run the other way; tested in mouse RAW 264.7 cells; further: nearly all actives have a fitted effect of over 55% in size
gsp ag = qHTS for Agonist of gsp, the Etiologic Mutation Responsible for Fibrous Dysplasia/McCune-Albright Syndrome: qHTS | gsp mutant cells, cAMP HTRF, 30 min | Potency, µM (series often up to 76.9 µM), most hits filed as activators | 340,000 compounds, 0.13% hits | AID 624287, 2012; active means well fitted activation curve with a large enough effect; inconclusive means small, poorly fitted or top-dose-only effect, or another doubt; inactive means no such curve, though single readings can be large or run the other way; cell line not stated here;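 further: phosphodiesterase inhibitor Ro 20-1724 added with compounds to block cAMP breakdown; nearly all actives have a fitted effect of over 60% in size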
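Cells in DMEM/10% FBS with G418 were pretreated with compounds in DMSO plus […] (300 uM stock) for 30 min at 37C. cAMP was measured by HTRF (cAMP-d2 plus anti-cAMP antibody-K) after 30 min at room temperature.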
gsp antagonist = qHTS for Antagonists of gsp, the Etiologic Mutation Responsible for Fibrous Dysplasia/McCune-Albright Syndrome: qHTS | Potency, µM (doses to about 76.9 µM), usual class: inhibitors | 340,000 compounds, 0.4% hits | AID 624288, 2012 | gsp-mutant cells, cAMP HTRF, 30 min; calls by dose curve; cell line not stated here;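 further: intracellular cAMP measured with PDE inhibitor Ro 20-1724 present during compound exposure; nearly all actives have a fitted effect of over 65% in size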
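HTRF cAMP measurement after 30 min RT detection following 30 min, 37C compound treatment alongside […] (added as 300 uM solution) in G418-selected cells seeded at 2000/well and grown 16–24 h.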
CCT chaperon mod = High-Throughput Screening for Modulators of Cytosolic Chaperonin Activity; purified chaperonin ATPase assay, HTRF ADP detection, 30 min; 360,000 compounds, 0.3% hits; activity change, % (no concentration beside the values), hits read low; in the data active means activity change below about -30%
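TRiC (40 or 20 nM final, by batch activity) in 30 mM Tris pH 7.4, 100 mM KCl, 5 mM MgCl2, 1 mM DTT was treated with compound at 76 uM single dose, then 10 uM ATP, 30 min at 37 °C. ADP was read by HTRF Transcreener.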
TSHR antag = Antagonists of the Thyroid Stimulating Hormone Receptor: HTS campaign; Thyrotropin receptor (Homo sapiens), P16473; activity change, negative = inhibition, % at 11.5 µM; TSHR-expressing cells, TSH-stimulated cAMP HTRF, 2 h; active compounds read low; AID 504810, 2011; 330,000 compounds, 0.2% hits;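 active means activity change below a set negative limit, meaning inhibition stronger than a set level, cut at about -70% in these data; inconclusive means activity change between two set negative limits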
Target sequence (P16473 whole entry, looked up): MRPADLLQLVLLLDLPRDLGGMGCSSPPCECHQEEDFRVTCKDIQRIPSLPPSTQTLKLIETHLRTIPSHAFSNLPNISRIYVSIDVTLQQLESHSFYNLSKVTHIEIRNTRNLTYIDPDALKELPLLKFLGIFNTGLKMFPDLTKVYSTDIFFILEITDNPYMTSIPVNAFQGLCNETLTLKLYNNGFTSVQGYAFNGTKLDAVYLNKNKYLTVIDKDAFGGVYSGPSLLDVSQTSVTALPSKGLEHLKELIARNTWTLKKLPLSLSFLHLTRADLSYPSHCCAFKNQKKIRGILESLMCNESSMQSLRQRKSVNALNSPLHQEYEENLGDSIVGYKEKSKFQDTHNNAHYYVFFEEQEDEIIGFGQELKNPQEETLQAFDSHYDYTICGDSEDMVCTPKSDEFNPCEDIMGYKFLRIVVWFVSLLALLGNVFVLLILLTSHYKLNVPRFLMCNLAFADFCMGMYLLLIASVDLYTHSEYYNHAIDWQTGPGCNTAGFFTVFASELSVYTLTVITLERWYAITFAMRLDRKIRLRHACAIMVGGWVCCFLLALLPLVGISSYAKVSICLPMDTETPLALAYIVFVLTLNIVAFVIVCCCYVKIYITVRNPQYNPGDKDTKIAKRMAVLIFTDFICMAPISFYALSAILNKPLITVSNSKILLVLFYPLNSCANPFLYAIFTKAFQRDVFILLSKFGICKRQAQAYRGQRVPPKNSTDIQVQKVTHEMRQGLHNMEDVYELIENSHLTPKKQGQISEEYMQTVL
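TSHR-expressing cells were treated with compounds, then stimulated with TSH at EC80 (4nM final) for 2 hours at 37 deg C. Cellular cAMP was measured by HTRF competition between lysate cAMP and cAMP-d2 for a cryptate-labelled anti-cAMP antibody.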
MmCpn inh = Inhibitors of TCP-1 ring complex (TRiC) of Methanococcus maripaludis (MmCpn): qHTS. purified Mm-Cpn ATPase, ADP Transcreener TR-FRET. Potency, µM (top dose mostly 76.9 µM), actives largely listed as inhibitors. 330,000 compounds, 0.031% hits; active means well fitted inhibition curve with a large enough effect; inconclusive means small, poorly fitted or top-dose-only effect; further: nearly all actives have a fitted effect of over 80% in size
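Purified archaeal chaperonin (25 nM final) was preincubated with compound for 10 min at 37°C, then ATP (10 uM final) was added for 30 min at 37°C in Tris pH 7.4/KCl/MgCl2/DTT buffer. ADP was quantified by HTRF Transcreener TR-FRET.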
A number is an active result; [ ] = remark or other dose.

`O=C(Nc1ccc(Nc2ccccc2)cc1)C1CC1` gave uPA surface inh inactive, gsp ag inactive, gsp antagonist inactive, CCT chaperon mod inactive, TSHR antag inactive and MmCpn inh inactive.
For CC(C)(C)N1[C@@H](CC(=O)O)c2cc(C(F)(F)F)ccc2S1(=O)=O the results were uPA surface inh inactive, gsp antagonist inactive and CCT chaperon mod inactive.
`O=C(CSc1nc2c(sc3ccccc32)c(=O)n1CCCN1CCOCC1)NCC1CCCO1` (centres undefined) gave uPA surface inh inactive, gsp ag inactive[15.4 µM], gsp antagonist inactive, CCT chaperon mod inactive, TSHR antag inactive and MmCpn inh inactive.
For Cc1cccc(NC(=O)c2onc3c2CCCC3)n1 the results were uPA surface inh 4µM, gsp ag inactive, gsp antagonist inactive, CCT chaperon mod inactive, TSHR antag inactive and MmCpn inh inactive.
For Cc1ccc2cccc(Oc3ncnc4scc(-c5ccccc5)c34)c2n1 the results were uPA surface inh inactive, gsp ag inactive, gsp antagonist inactive, CCT chaperon mod inactive, TSHR antag -84 and MmCpn inh inactive.
`CCOc1ccccc1N1CCN(C(=O)CCCN2C(=O)c3cccc4cccc(c34)C2=O)CC1` gave uPA surface inh inactive, gsp ag inactive, gsp antagonist inactive, CCT chaperon mod inactive, TSHR antag -81 and MmCpn inh inactive.
Screening Cc1ccc2[nH]c3c(c2c1)SC(C)(C)CC3=O returned uPA surface inh inactive, gsp ag inconclusive, gsp antagonist inactive, CCT chaperon mod inactive, TSHR antag inactive and MmCpn inh inactive.
COc1ccc(-c2csc3ncnc(Oc4cccc5ccc(C)nc45)c23)cc1 was read as uPA surface inh inactive, gsp ag inactive, gsp antagonist inactive, CCT chaperon mod inactive, TSHR antag inactive and MmCpn inh inconclusive.
CC(C)CN1C(=O)c2ccc(C(=O)Nc3ccccn3)cc2C1=O was read as uPA surface inh inactive, gsp ag inactive, gsp antagonist inactive, CCT chaperon mod inactive, TSHR antag inactive and MmCpn inh inactive.
Screening Cc1cc(NC(=O)CSc2nc3ccccc3cc2C#N)no1 returned uPA surface inh inactive, gsp ag inactive[15.4 µM], gsp antagonist inactive, CCT chaperon mod -94, TSHR antag inactive and MmCpn inh inactive.
Cc1ccc(NC(=O)CS(=O)CC(=O)N(CC(=O)NC2CCCC2)c2cc(C)ccc2C)cc1 (centres undefined) was read as uPA surface inh inactive, gsp ag inactive, gsp antagonist inactive, CCT chaperon mod -93, TSHR antag inactive and MmCpn inh inactive.
For Cc1ccc(CNc2ccc(CNc3ncn[nH]3)cc2)cc1 the results were gsp ag inactive, gsp antagonist inactive, CCT chaperon mod inactive, TSHR antag inactive and MmCpn inh inactive.
For O=C(COc1ccccc1Cl)Nc1ccc(C(=O)O)cc1NC(=O)COc1ccccc1Cl the results were uPA surface inh inactive, gsp ag inactive, gsp antagonist inactive, CCT chaperon mod inactive, TSHR antag inactive and MmCpn inh inactive.
For Cc1cc(/C=C2\NC(=S)NC2=O)c(C)n1-c1cccnc1 the results were uPA surface inh inactive, gsp ag inactive[15.4 µM], gsp antagonist inactive, CCT chaperon mod -83, TSHR antag inactive and MmCpn inh inactive.
For CC(C)[C@@H](CO)NC(=O)c1ccc2c3n(nc2c1)-c1ccc(Cl)cc1CO3 the results were uPA surface inh inactive, gsp ag inconclusive, gsp antagonist inactive, CCT chaperon mod inactive, TSHR antag inactive and MmCpn inh inactive.
For Cn1c(SCc2cccnc2)nc2c(c1=O)SCC2 the results were uPA surface inh inactive, gsp ag inactive[15.4 µM], gsp antagonist inactive, CCT chaperon mod inactive, TSHR antag inactive and MmCpn inh inactive.
Cc1noc(C)c1COc1ccc(C(=O)N2CCN(c3cccc(Cl)c3)CC2)cc1 was read as uPA surface inh inactive, gsp ag inactive[15.4 µM], gsp antagonist inactive, CCT chaperon mod inactive, TSHR antag inactive and MmCpn inh inactive.
Cc1ccc2c(c1)Oc1ccc(NC(=O)CCCl)cc1C(=O)N2 was read as uPA surface inh 8.9µM, gsp ag inactive, gsp antagonist inactive, CCT chaperon mod inactive, TSHR antag inactive and MmCpn inh inactive.
O=C(O)C(=O)/C(=C\c1ccc(Cl)cc1)c1ccc2ccccc2n1 was read as uPA surface inh inactive, gsp ag inactive[15.4 µM], gsp antagonist inactive, CCT chaperon mod inactive, TSHR antag inactive and MmCpn inh inactive.
Screening CC1(C)CC(=O)C2=C(C1)c1c(ccc3ccccc13)NC2c1ccc(C(=O)O)cc1 (centres undefined) returned uPA surface inh inactive, gsp ag inactive, gsp antagonist inactive, CCT chaperon mod inactive, TSHR antag inactive and MmCpn inh inactive.
Screening Nc1cc(=O)[nH]c(=S)n1-c1ccccc1 returned uPA surface inh inactive, gsp ag inactive, gsp antagonist inactive, CCT chaperon mod inactive, TSHR antag inactive and MmCpn inh inactive.
c1cc2[nH]snc2c2nc(C3CC3)nc12 was read as gsp ag 25µM, gsp antagonist inactive, CCT chaperon mod inactive, TSHR antag inactive and MmCpn inh inactive.
Screening CCOc1ccc(/C(O)=C2/C(=O)C(=O)N(CCOCCO)C2c2cccnc2)cc1 (centres undefined) returned uPA surface inh inactive, gsp ag 13µM, gsp antagonist inactive, CCT chaperon mod inactive, TSHR antag inactive and MmCpn inh inactive.
For CCCc1nnc(NC(=O)c2nc(S(=O)(=O)Cc3ccc(C)cc3)ncc2Cl)s1 the results were uPA surface inh inconclusive, gsp ag inactive, gsp antagonist 28µM, CCT chaperon mod inactive, TSHR antag inactive and MmCpn inh inactive.
Screening Cc1cc(OCc2cc(C(=O)N(C)C(C)c3ccccn3)no2)cc(C)c1Cl (centres undefined) returned uPA surface inh inactive, gsp ag inconclusive, gsp antagonist inconclusive, CCT chaperon mod inactive, TSHR antag -98 and MmCpn inh inactive.
For COc1cc2c(ccc3cc(OC)c(OC)c(O)c32)cc1O the results were uPA surface inh 10µM, gsp antagonist inactive, CCT chaperon mod inactive, TSHR antag inactive and MmCpn inh inactive.
`CCOc1ccc(/C(O)=C2/C(=O)C(=O)N(c3ccccn3)C2c2ccc(C)cc2)c(C)c1` (centres undefined) gave uPA surface inh inactive, gsp ag 40µM, gsp antagonist inactive, CCT chaperon mod inactive, TSHR antag inactive and MmCpn inh inconclusive.
`Cc1cc(OC(=O)c2ccccc2Cl)cc(=O)n1C` gave uPA surface inh inactive, gsp ag inactive, gsp antagonist 40µM, CCT chaperon mod inactive, TSHR antag inactive and MmCpn inh inactive.
Screening O=C(NCCc1ccccc1)c1ccccc1Cl returned uPA surface inh inactive, gsp ag inactive[15.4 µM], gsp antagonist inactive, CCT chaperon mod inactive, TSHR antag inactive and MmCpn inh inactive.

Bioassay records (PubChem BioAssay)
